Source: PubChem BioAssay (Tox21)
Records with an inconclusive call do not appear. A number with no mark means an inactive call. Active and inactive are the calls of the source. The call rests on the fitted dose curve.

target: Peroxisome proliferator-activated receptor delta (Homo sapiens) (UniProt Q03181); experiment: qHTS assay to identify small molecule agonists of the peroxisome proliferator-activated receptor delta (PPARd) signaling pathway (AID 743212); settings: HEK293H PPARd-UAS-bla, beta-lactamase FRET ratio, 17 h; series mostly up to 62.6 µM; activation: at the top concentration
Sequence (Q03181 whole entry, looked up): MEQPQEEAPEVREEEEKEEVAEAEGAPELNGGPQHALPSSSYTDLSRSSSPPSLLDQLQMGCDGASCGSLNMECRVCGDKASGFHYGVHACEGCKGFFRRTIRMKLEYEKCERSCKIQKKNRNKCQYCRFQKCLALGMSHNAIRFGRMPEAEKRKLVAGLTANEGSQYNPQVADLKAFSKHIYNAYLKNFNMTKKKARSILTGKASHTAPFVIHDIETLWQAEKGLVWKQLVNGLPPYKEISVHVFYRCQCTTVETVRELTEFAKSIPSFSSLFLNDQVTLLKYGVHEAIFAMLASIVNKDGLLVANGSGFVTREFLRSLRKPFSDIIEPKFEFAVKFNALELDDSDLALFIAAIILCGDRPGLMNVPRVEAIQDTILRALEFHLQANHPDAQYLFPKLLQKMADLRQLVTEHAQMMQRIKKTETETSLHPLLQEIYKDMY
Source text: U.S. Tox21 Program National Center for Advancing Translational Sciences [NCATS] NIH Chemical Genomics Center [NCGC] U.S. Environmental Protection Agency [EPA] National Institutes of Environmental Health Sciences [NIEHS] National Toxicology Program [NTP] U.S. Food and Drug Administration [FDA] Tox21 Assay Overview: The peroxisome proliferator-activated receptors (PPARs) are lipid-activated transcription factors of the nuclear receptor superfamily with three distinct subtypes namely PPAR alpha, PPAR delta (PPARd) and PPAR gamma. All these subtypes heterodimerizes with Retinoid X receptor (RXR) and have different physiological functions. […] To identify the compounds that activate PPAR-delta signaling, GeneBLAzer PPAR delta UAS-bla HEK293H cell line (Invitrogen, Carlsbad, CA, USA) containing a beta-lactamase reporter gene under the control of an Upstream Activator Sequence (UAS) was used to screen the Tox21 compound library.
Tox21 Assay Protocol Summary: PPARd-bla cells were dispensed at 3000 cells/6uL/well in 1536-well black wall/clear bottom plates using a Multidrop Combi (Thermo Fisher Scientific, Waltham, MA) dispenser. After the assay plates were incubated at 37 C and 5% CO2 for 5 h, 23 nL of compounds dissolved in DMSO, positive controls or DMSO only was transferred to the assay plate by a Pintool station (Kalypsys, San Diego, CA). The assay plates were incubated at 37C for 17 h. After 1 uL of LiveBLAzerTM B/G FRET substrate was added using a Bioraptr Flying Reagent Dispenser (FRD) workstation (Beckman Coulter, Indianapolis, IN, USA), the plates were incubated at room temperature for 2 h, and fluorescence intensity was measured by an Envision plate reader (PerkinElmer, Shelton, CT).
On the % scale 0 is the no-effect control and ±100 the full control effect.

Structure (SMILES)	outcome	activation [%]
CCCCOCCOCCOC(C)=O	inactive	
CC(=O)c1ccc(S(=O)(=O)NC(=O)NC2CCCCC2)cc1	inactive	
O=C(OCc1ccccc1)c1ccccc1	inactive	
O=[N+]([O-])c1ccc(O)cc1	inactive	
COCCOCCOC	inactive	
Cc1cccc2ccccc12	inactive	
COCC(C)N (stereo not given)	inactive	
N[C@@H](Cc1c[nH]c2ccc(O)cc12)C(=O)O	inactive	
CCCCC/C(C=O)=C\c1ccccc1	inactive	
O=C(O)Cc1cccc2ccccc12	inactive	
NC(=O)OCC(COC(N)=O)c1ccccc1	inactive	
NC(N)=NC(N)=NCCc1ccccc1	inactive	
C/C=C/c1ccc(O)c(OC)c1	inactive	
CCCCNC(=O)NS(=O)(=O)c1ccc(N)cc1	inactive	
O=C(O)CCCCC1CCSS1 (stereo not given)	inactive	
COc1ccccc1O	inactive	
O=c1cc[nH]c(=O)[nH]1	inactive	
CCn1cc(C(=O)O)c(=O)c2ccc(C)nc21	inactive	
C#C[C@]1(O)CC[C@H]2[C@@H]3CCc4cc(O)ccc4[C@H]3CC[C@@]21C	inactive	
NC(=O)N/N=C/c1ccc([N+](=O)[O-])o1	inactive	

Structure (SMILES)	outcome	activation [%]
C[C@]12CC[C@@H]3c4ccc(O)cc4C[C@@H](CCCCCCCCCS(=O)CCCC(F)(F)C(F)(F)F)[C@H]3[C@@H]1CC[C@@H]2O (stereo not given in full)		-0.145
COC(=O)c1ccc(C=O)cc1	inactive	
Cc1ccc(O)c(-n2nc3ccccc3n2)c1	inactive	
N[C@@H](Cc1c[nH]c2ccccc12)C(=O)O	inactive	
Nc1ccc(N=Nc2ccccc2)c(N)n1	inactive	
Cc1c(N(C)C)c(=O)n(-c2ccccc2)n1C	inactive	
COc1ccccc1NC(=O)CC(C)=O	inactive	
CCCCCCCCCCCCCC(=O)OC(C)C	inactive	
CC(=O)CCC(C)C	inactive	
OCCCc1ccccc1	inactive	
O=C(O)CN(CC(=O)O)CC(=O)O	inactive	
CCCCCCCC(=O)OCC(O)CO (stereo not given)		6.79
COC(=O)c1ccc(O)cc1	inactive	
Cc1cnc(NC(=O)C2=C(O)c3ccccc3S(=O)(=O)N2C)s1	inactive	
COc1cc(O)c(C(=O)c2ccccc2)cc1S(=O)(=O)O	inactive	
C[C@]12C[C@H](O)[C@H]3[C@@H](CCC4=CC(=O)CC[C@@]43C)[C@@H]1CC[C@@H]2C(=O)CO	inactive	
COC(=O)C1CCC(C(=O)OC)CC1 (stereo not given)	inactive	
CC(C)CC(C)CC(O)CC(C)C (stereo not given)	inactive	
Cn1cnc2c1c(=O)[nH]c(=O)n2C	inactive	
NC(=O)NO	inactive	
